# Assay results from PubChem BioAssay AID1446 (The Scripps Research Institute Molecular Screening Center, 2008).
# About 2,400 (1.1%) of roughly 220,000 compounds were called active. The full list was thinned out, with actives kept by preference. Unmarked numbers belong to inactive results.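 The calls were made as follows: active = inhibition above the campaign mean plus 3 SD over all tested compounds (cut at about 24% in these data); inactive = the rest.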
# Test: reduced viability of JAK2V617F-dependent Ba/F3 cells, primary screen, JAK2V617F inhibitor project, cell-based, Ba/F3 EpoR-JAK2V617F, luminescence (AID 1446);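 also: cytokine-independent growth of Ba/F3 cells driven by EpoR plus mutant JAK2; 0% = DMSO-treated cells and 100% = JAK inhibitor I control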
# Conditions: ATP luminescence, at 5.6 µM, active compounds read high
row,SMILES,inhibition
1,C[C@@H]1C[C@@H]2O[C@H]2/C=C\C=C\C(=O)Cc2c(Cl)c(O)cc(O)c2C(=O)O1,96.8% (active)
2,COc1ccc(NC(=O)CN2C(=O)CSC2=O)cc1,-1.19%
3,Cn1cccc1-c1nc2ccccc2n1C,3.85%
4,COc1ccc(-c2csc(Nc3ccc(O)cc3)n2)cc1,65.8% (active)
5,CC(=O)Nc1ccc(Nc2c3ccccc3nc3ccccc23)cc1,102% (active)
6,CN(C)c1ccc(/C=N/N(Cc2ccccc2)c2ccccc2)cc1,3.41%
7,Cc1cc(N/N=C\c2ccc(Br)cc2)nc(-n2nc(C)cc2C)n1,-1.35%
8,CC(C)(CCl)C(=O)Nc1ccc(Sc2ccc(F)cc2)cc1,-2.48%
9,COc1ccc(C2C(C(C)=O)=C(O)C(=O)N2CCc2c[nH]c3ccccc23)cc1 (stereo not drawn),-3.16%
10,O=c1oc2ccccc2cc1-c1csc(Nc2ccc(O)cc2)n1,70.4% (active)
11,COc1cc2c(cc1OC)CN(C(=O)c1ccc(S(=O)(=O)N3CCCCCC3)cc1)CC2,4.67%
12,COc1ccc(C(=O)Nc2ccc(F)cc2F)cc1,-3.55%
13,Cc1cc(NCc2cccnc2)no1,-7.11%
14,CCN1/C(=C\c2ccc3ccccc3[n+]2CC)Sc2cc(C)ccc21,99.7% (active)
15,COc1cccc(NC(=O)CC2C(=O)NCCN2C(=S)Nc2ccc(F)cc2)c1 (stereo not drawn),3.64%
16,Cc1nc(Cl)c(C#N)c2c1CCCC2,-4.53%
17,Cc1ccc(Nc2c3c(nc4ccccc24)CCC3)cc1,4.72%
18,O=C(Nc1ccc2c(c1)OCCO2)c1cnccn1,0.76%
19,O=C(Oc1ccccc1Cl)c1ccc(N2CCOCC2)c([N+](=O)[O-])c1,0.46%
20,CCn1c(CSCc2c(Cl)cccc2Cl)n[nH]c1=S,-2.13%
21,COc1ccc(S(=O)(=O)NC(C)C)cc1C(=O)NC1CCCCC1,-1.5%
22,COc1ccccc1C1C2=C(COC2=O)Nc2cc3c(cc21)OCO3 (stereo not drawn),85.5% (active)
23,C/C(=N\NC(=O)OC(C)(C)C)c1ccc[nH]1,1.03%
24,CCN(CCNC(=O)C1=C(C)C(=O)OC12CCC(C)CC2)c1ccccc1 (stereo not drawn),-2%
25,CC(=O)Nc1ccc(S(=O)(=O)Oc2ccc(/C=N/N=C3/NC(=O)C(CC(=O)O)S3)cc2)cc1 (stereo not drawn),1.79%

row,SMILES,inhibition
1,C/[N+]([O-])=C\c1ccc([N+](=O)[O-])o1,-0.25%
2,Cc1ccc(S(=O)(=O)N(C)C)cc1NC(=O)c1ccccc1Br,2.86%
3,COc1ccc(Cc2cc(-c3ccc(F)cc3)n[nH]c2=O)cc1,1.71%
4,Cc1nc2c(ncn2-c2ccccc2)c(=O)n1NC(=O)CN1CCCC1,-1.07%
5,N#Cc1ccc(OCc2nnc(-c3ccc([N+](=O)[O-])cc3)o2)cc1,1.03%
6,Cc1ccc(-c2cc(=O)c3ccc(F)cc3[nH]2)cc1,-1.31%
7,COc1ccc(/C=N/OCC(=O)N(Cc2ccccc2)c2ccccc2C(=O)O)cc1,-2.1%
8,CSCCC(NS(=O)(=O)c1ccc2c(c1)oc(=O)n2C)C(=O)NCc1ccccc1 (stereo not drawn),-3.72%
9,CCOC(=O)c1ccc(N=C2SC(C(=O)NC)CC(=O)N2CCc2ccccc2)cc1 (stereo not drawn),1.63%
10,Fc1ccc(COc2ccc(-c3nnco3)cc2)cc1,-2.6%
11,Nc1nc(NC(=O)/C=C/c2ccc(F)cc2)nn1-c1ccccc1,1.73%
12,CC(NC(=O)Nc1ccccc1)C(c1cccs1)N1CCN(c2ccccc2)CC1 (stereo not drawn),-1.45%
13,COc1ccccc1Nc1nc(N)nc(CSC(=S)N2CCOCC2)n1,0.7%
14,C/C(=N\NC(N)=S)c1cccnc1,-4.73%
15,CCOC(=O)N1CCN(S(=O)(=O)c2ccc(C(=O)Nc3ccc(F)cc3F)cc2)CC1,54.4% (active)
16,O=C(NNc1ccccn1)c1ccc(Cl)nc1,-0.88%
17,O=C(N/N=C/c1c[nH]c2ccccc12)c1cc2ccccc2o1,0.06%
18,Cc1cc2c(cc1C)[n+](C)cn2CC(O)COCC1CC=CCC1 (stereo not drawn),44.4% (active)
19,Cc1ccc(N2C(=O)CN=C2Nc2nc(C)cc(C)n2)cc1,-0.62%
20,C=CCSc1nnc(NC(=O)c2ccc(NC(C)=O)cc2)s1,-0.62%
21,CC(C)(C)c1ccc(Oc2ccc(N)cc2)cc1,33.3% (active)
22,O=C(CCl)Nc1ccc(Sc2ccc(NC(=O)CCl)cc2)cc1,39.2% (active)
23,Clc1ccc(C[n+]2cc(-c3ccccc3)n3c2CCC3)cc1,70.5% (active)
24,CCn1c2ccccc2c2cc(NC(=O)CNC)ccc21,-0.79%
25,O=C(c1cn(-c2ccccc2)nc1-c1cc2ccccc2oc1=O)N1CCOCC1,-0.6%

row,SMILES,inhibition
1,CC1CCCCN1S(=O)(=O)c1ccc(C(=O)Nc2nnc(-c3cccs3)o2)cc1 (stereo not drawn),36.5% (active)
2,CCCNc1c(N)c(=O)c1=O,1.36%
3,O=C(Cc1ccc2c(c1)CCCC2)Nc1ccccc1Cl,3.77%
4,CC(=O)N1CCN(S(=O)(=O)c2ccc(C)c([N+](=O)[O-])c2)C1C(C)C (stereo not drawn),-3.14%
5,Cc1ccc(-c2c[n+](CC(=O)Nc3ccccc3)c3n2CCC3)cc1,-4.7%
6,COc1ccc2nc(Nc3nc(-c4cc5ccccc5oc4=O)cs3)sc2c1,-2.4%
7,Cn1c(N)c(C(=O)COC(=O)/C=C/c2ccc(OC(F)F)cc2)c(=O)n(C)c1=O,2.97%
8,O=C(COC(=O)c1ccc(O)cc1)Nc1nccs1,0.51%
9,CC(C)(C)NC(=O)COC(=O)c1cc(Br)ccc1Cl,-5.58%
10,CCOc1cc(/C=C2/C(=N)N3OC(C)=CC3=NC2=O)ccc1OC,1.56%
11,CCOC(=O)C1CCN(c2ncnc3c2oc2ccc(Br)cc23)CC1,0.71%
12,CSc1nnc(-c2ccc(C(F)(F)F)cn2)o1,-4.69%
13,COc1ccc(OC)c(Nc2nc(-c3ccc(O)c(O)c3)cs2)c1,35.7% (active)
14,O=C1N/C(=C/c2cccn2-c2ccccc2)C(=O)N1c1cccc(Cl)c1,51.8% (active)
15,Cc1ccc(N(C(=O)Cc2cccs2)C2C=CS(=O)(=O)C2)cc1Cl (stereo not drawn),3.93%
16,Cc1ccc(C2=NN(C)c3nc4ccccc4n3C2)cc1,56.8% (active)
17,CCN(CC)C(=O)Oc1ccc(Br)cc1C(=O)Nc1ccc(F)c(Cl)c1,-0.45%
18,CC(=O)c1ccc(NC(=O)CSC(=S)N2CCCC2)cc1,-0.78%
19,COc1ccc(C)cc1Nc1nc(-c2c(C)[nH]c3ccccc23)cs1,-2.69%
20,COc1ccccc1Nc1nc(N)nc(CN(C)C2CCCCC2)n1,-3.54%
21,CC#CC[N+](C)(C)CCCCCC,35.9% (active)
22,CC(=O)Nc1cccc(OCC(=O)/C=C2\N(C)c3ccccc3C2(C)C)c1,37.5% (active)
23,COC(=O)c1cc2c(ccn2C)n1C,-1.58%
24,Cc1ccc(O)c(CCc2ccccc2)n1,-4.38%
25,Cc1onc(C(=O)NN)c1-c1csc(COc2ccccc2)n1,3.97%

row,SMILES,inhibition
1,CC1=C/C(=N\S(=O)(=O)c2ccccc2)C(C(C)C)=CC1=O,-3.55%
2,O=C(Nc1ccccc1Cl)c1ccc2nsnc2c1,0.05%
3,CCN(CC)c1ccc(/C=N/Nc2nc(C)cc(C)n2)c(O)c1,2.26%
4,Cc1ccc(NC(=S)N(CCN2CCCCC2)Cc2ccco2)cc1C,-2.95%
5,COc1ccccc1NC1=NC(c2ccc(Cl)cc2)N=C(N)N1 (stereo not drawn),84.9% (active)
6,O=C1CCCN1CCCNc1ncnc2c1[nH]c1ccccc12,-3.47%
7,CC1(C)C2CC=C(/C=N/NC(=O)C3CC3)C1C2 (stereo not drawn),-1.08%
8,O=C(CN1CCCCC1)Nc1ccccc1Cl,1.81%
9,COCCCNC(=O)C1CCN(c2ccc(N3CCOCC3)nn2)CC1,-2.04%
10,CCOC(=O)C(C)n1nc(-c2ccccc2)c2ccccc2c1=O (stereo not drawn),-1.31%
11,O=C(Nc1cccc(F)c1)c1ccc(S(=O)(=O)N2CCCC2)cc1,2.9%
12,CCCCCN(C(=O)NC(=O)Nc1cccc(C)c1C)S(C)(=O)=O,1.95%
13,CCCC(NC(=O)c1ccco1)c1nc2ccccc2[nH]1 (stereo not drawn),4.01%
14,CCOC(=O)C1C(c2ccc(OC)c(OC)c2)c2c([nH][nH]c2=O)CC1(C)O (stereo not drawn),-0.54%
15,CN(C)CCNC(=O)/C(=C/c1cccc([N+](=O)[O-])c1)NC(=O)c1ccccc1,3.86%
16,Cc1cc([N+](=O)[O-])ccc1NC(=O)c1ccc(NC(=O)C(C)C)cc1,0.7%
17,O=C(NNC(=O)c1ccccc1[N+](=O)[O-])Nc1ccccc1C(F)(F)F,-0.76%
18,COc1cc(C=O)ccc1Oc1nnnn1-c1ccccc1,1.87%
19,OCC1(Cc2ccccc2C(F)(F)F)CCN(Cc2ccncc2)CC1,3.31%
20,O=C(NCC1CCCO1)c1ccccc1-c1nc(-c2ccccc2Cl)no1 (stereo not drawn),4.19%
21,COc1ccc(-c2cc(C(F)(F)F)nc(S(C)(=O)=O)n2)cc1OC,37.9% (active)
22,CCC(=O)Nc1ccc2c(c1)nc(CCN1CCN(C)CC1)n2C,0.28%
23,CC1=C/C(=N\OS(=O)(=O)c2ccccc2)C=CC1=O,40.6% (active)
